Screening results: PubChem BioAssay, National Center for Advancing Translational Sciences (NCATS)
Nrf2 ARE act: Nrf2 pathway activation. actives 0.31% (n = 410,000). AID 624171. Potency, µM (titrated, usually from 46.1 µM), for inactives: at the highest dose activation, most hits filed as activators. AREc32 ARE-luciferase reporter (MCF7-derived line), luminescence, 24 h; note: potency is the fitted concentration of half-maximal effect; % of control where 0% means no effect; nearly all actives have a fitted effect of over 65% in size
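AREc32 cells carrying an ARE-driven firefly luciferase, 1000 cells/well in OPTI-MEM with 5% FBS, dosed after overnight attachment and incubated 24 hr at 37 deg C. Steady-Glo luminescence read after 30 min at RT.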
Nrf2 inh: Nrf2 pathway inhibition | Potency, µM (doses to about 46 µM), inactives show at the highest dose activity change, negative = inhibition, most hits filed as inhibitors | AID 504444 | actives 2.1% (n = 360,000) | A549 ARE-Fluc reporter, luciferase luminescence, 18-24 h; note: potency is the fitted concentration of half-maximal effect; % is set by controls: 0 for no effect and ±100 for the full control effect; nearly all actives have a fitted effect of over 60% in size
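Reporter: ARE-Fluc in A549. Exposure: 18-24 h, 37 °C, 5% CO2, 5% FBS OPTI-MEM. Readouts: fluorescent cytotoxicity (CellTiter-Fluor), then luminescent Nrf2 signal after BugLite.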
IL2 activator: IL-2 activation; IL-2 activation reporter assay, cell-based qHTS; stimulated with anti-CD3/CD4/CD28 beads; in transgenic mouse T cells; activation, % (series mostly up to about 46 µM); AID 652025; actives 0.065% (n = 360,000); in the data active = activation above about 50%; inconclusive = mostly about 30% to 49%; note: 0% is about no effect
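Quantitative HTS in unstimulated transgenic mouse T cells, with memory T cells as non-tolerant control and PMA/ionomycin as tolerance-bypass control. Compound pretreatment lasted 60 minutes before 18 h bead stimulation; EGFP/DsRed fluorescence read.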
A549 tox: kills or reduces viability of A549 cells in Nrf2 counter-screen. A549 ARE-Fluc cells, CellTiter-Fluor viability, 18-24 h. Potency, µM (doses to about 46 µM), for the others: at the top dose activity change, negative = cytotoxicity, hits mostly inhibitors. actives 0.16% (n = 390,000). AID 504648; note: potency is the fitted concentration of half-maximal effect; % is set by controls: 0 for no effect and ±100 for the full control effect
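A549 ARE-Fluc cells in 5% FBS OPTI-MEM, 5000 cells/well, rested 2 h then exposed to compounds in concentration-response for 18-24 h at 37 °C. Viability by CellTiter-Fluor fluorescence (Ex 405/Em 525) after 30 min; luciferase luminescence (BugLite, 15 min, RT) read afterwards.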
Active calls of the source: *; [ ] = another dose, or the depositor's remark. Only some compounds are listed: those with a hit (about 2.3% of all), similar ones and a draw of the others. Unless noted, calls come from the whole dose curve; as a rule, active = well fitted curve in the direction sought with a large enough effect; inconclusive = small, poorly fitted or top-dose-only effect, or another doubt; inactive = no such curve, though single readings can be large; an effect the other way counts as inactive or inconclusive.

COC(=O)c1cc(NC(=O)c2cc(C(C)(C)C)nn2Cc2ccc(F)cc2)ccc1N1CCOCC1 was read as Nrf2 ARE act 0.4%, Nrf2 inh 13µM*, IL2 activator -1.0 and A549 tox -18.3%.
CCc1nc(C)cn1S(=O)(=O)c1cc(F)ccc1OC was read as Nrf2 ARE act -0.1%[9.22 µM], Nrf2 inh 0.3%, IL2 activator -2.5 and A549 tox -0.3%.
For CC(C)C(c1nnnn1C1CCCC1)N(C)C1CCCCC1 (stereo not given) the results were Nrf2 ARE act -0.7%, Nrf2 inh 14.1%, IL2 activator -1.4 and A549 tox 6.4%.
For CS(=O)(=O)c1ccc(C(=O)Nc2cc(-c3ccccc3)nn2-c2ccccc2)cc1 the results were Nrf2 ARE act 3.3%, Nrf2 inh 14.6µM*, IL2 activator 0.5 and A549 tox -12.7%.
Cc1nnc(SCC(=O)N2CCOCC2)c2ccccc12 was read as Nrf2 ARE act inconclusive, Nrf2 inh 9.2µM*, IL2 activator 1.4 and A549 tox 0.8%.
`CCc1cccc(C)c1NC(=O)C1CCN(S(=O)(=O)Cc2ccccc2)CC1` gave Nrf2 ARE act 4.0%, Nrf2 inh 11.4% and A549 tox 18.6%.
For CC(C)c1ccc(C(C)NC(=S)NC2CCCCC2)cc1 (stereo not given) the results were Nrf2 ARE act -0.2%, Nrf2 inh 18.4µM*, IL2 activator -2.1 and A549 tox 9.3%.
For Cc1ccccc1NC(=O)c1c(C)oc2ccc(O)c(CN(C)Cc3ccccc3)c12 the results were Nrf2 ARE act 15.3%, Nrf2 inh 19.7% and A549 tox 0.9%.
`CC(=O)c1cn(CCOc2cc(C)ccc2C)c2ccccc12` gave Nrf2 ARE act 2.5%[9.22 µM], Nrf2 inh 6.51µM*, IL2 activator -3.1 and A549 tox -1.3%.
`O=C(Nc1ccncc1)Nc1cccc(C(F)(F)F)c1` gave Nrf2 ARE act 0.1%, Nrf2 inh inconclusive, IL2 activator -2.6 and A549 tox 0.4%.
CCCn1c(NC(=O)c2ccc([N+](=O)[O-])o2)nc2ccccc21 was read as Nrf2 ARE act 12.6µM*, Nrf2 inh 0.9%, IL2 activator 19.9 and A549 tox -10.9%.
For CC(C)Sc1nc(N2CCOCC2)c2c3c(sc2n1)COC(C)(C)C3 the results were Nrf2 ARE act 0.2%, Nrf2 inh 14.6µM* and IL2 activator 1.5.
For CCc1cccc(NS(=O)(=O)c2ccc3c(c2)n(C)c(=O)n3C)c1 the results were Nrf2 ARE act 2.2%, Nrf2 inh 13µM*, IL2 activator -4.5 and A549 tox -5.6%.
For COc1ccc(-c2nc3c(c(SCC(=O)Nc4cccc(O)c4)n2)Cc2c(CO)cnc(C)c2O3)cc1 the results were Nrf2 ARE act 4.8%, Nrf2 inh -1.1%, IL2 activator 7.9 and A549 tox 9.6%.
For COc1ccc(CCNC(=O)CCc2c(C)c3cc4c(C)c(C)oc4cc3oc2=O)cc1 the results were Nrf2 ARE act 4.1%, Nrf2 inh 0.6% and A549 tox -4.3%.
O=C(Cc1ccccc1)Nc1sc2c(c1C(=O)Nc1cccc(Cl)c1)CCCC2 was read as Nrf2 inh 0.2% and A549 tox 4.5%.
`CCN(CC)CCC(c1ccc2c(c1)OCO2)c1c(OC)cc(OC)c2ccc(=O)oc12` (stereo not given) gave Nrf2 ARE act 10.6%, Nrf2 inh 7.2%, IL2 activator 0.3 and A549 tox 16.4µM*.
`CCc1ccc(NC(=O)Nc2ccc3c(c2)N(C)C(=O)CS3)cc1` gave Nrf2 ARE act -1.6%, Nrf2 inh 16.4µM*, IL2 activator -2.5 and A549 tox -11.1%.
`CCOc1ccc(S(=O)(=O)c2c(C(=O)c3ccc(C)cc3)cnc3cc4c(cc23)OCCO4)cc1` gave Nrf2 ARE act 1.8%, Nrf2 inh -12.3%, IL2 activator -0.4 and A549 tox 11.9%.
COc1ccccc1N1C(=O)c2ccccc2C1=O was read as Nrf2 inh 1.5% and A549 tox -7.9%.
For O=C(O)c1ccccc1OC1=NS(=O)(=O)c2ccccc21 the results were Nrf2 inh 13.8% and A549 tox -2.0%.
`CC1Sc2ccc(S(=O)(=O)N3CCC(C(=O)NCCc4ccccc4)CC3)cc2NC1=O` (stereo not given) gave Nrf2 ARE act 2.4%, Nrf2 inh -27.7%, IL2 activator -4.4 and A549 tox -0.1%.
For C=CCn1c(SCC(=O)Nc2ccccc2C)nc2sc(C)c(C)c2c1=O the results were Nrf2 ARE act -1.1%, Nrf2 inh inconclusive, IL2 activator -2.5 and A549 tox 1.2%.
